Experimental data published in PubChem BioAssay (NCATS).
Results filed as inconclusive are left out. Calls of active or inactive are those of the source. Unless noted, calls come from the whole dose curve; as a rule, active = well fitted curve in the direction sought with a large enough effect; inconclusive = small, poorly fitted or top-dose-only effect, or another doubt; inactive = no such curve, though single readings can be large; an effect the other way counts as inactive or inconclusive.

Tests used:
[1] = biological target: 3',5'-cyclic-AMP phosphodiesterase 4B (Homo sapiens) (UniProt Q07343); test: qHTS Assay for Inhibitors of PDE-IV (AID 607; active = well fitted activation curve with a large enough effect in the main read-out, with a control signal flat, not every such curve was filed as active)
3',5'-cyclic-AMP phosphodiesterase 4B (Homo sapiens), sequence (Q07343 whole entry, looked up): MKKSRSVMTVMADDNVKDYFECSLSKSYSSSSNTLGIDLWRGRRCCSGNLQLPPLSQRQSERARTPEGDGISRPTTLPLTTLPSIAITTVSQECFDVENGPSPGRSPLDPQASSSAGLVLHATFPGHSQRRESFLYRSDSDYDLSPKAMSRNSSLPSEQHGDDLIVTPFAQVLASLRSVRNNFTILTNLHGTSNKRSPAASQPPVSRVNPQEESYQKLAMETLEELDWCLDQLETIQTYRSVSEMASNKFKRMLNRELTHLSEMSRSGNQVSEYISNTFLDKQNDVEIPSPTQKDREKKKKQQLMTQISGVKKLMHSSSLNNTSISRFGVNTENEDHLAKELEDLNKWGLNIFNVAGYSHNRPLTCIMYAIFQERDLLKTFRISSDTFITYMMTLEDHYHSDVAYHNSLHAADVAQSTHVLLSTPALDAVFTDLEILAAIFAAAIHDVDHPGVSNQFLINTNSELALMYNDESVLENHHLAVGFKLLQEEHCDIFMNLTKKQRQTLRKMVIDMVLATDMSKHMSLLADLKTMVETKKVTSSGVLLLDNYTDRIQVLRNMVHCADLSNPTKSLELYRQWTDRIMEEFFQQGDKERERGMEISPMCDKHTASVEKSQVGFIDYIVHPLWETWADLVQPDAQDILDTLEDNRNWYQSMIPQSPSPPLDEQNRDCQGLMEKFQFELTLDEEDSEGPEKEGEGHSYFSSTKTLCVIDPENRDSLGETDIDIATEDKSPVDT
Outline: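 The readout is membrane depolarisation from a cAMP-sensing CNG channel, detected with a potential dye at ex 535/em 590. Cells were HEK293-derived (endogenous PDE-IV) at 1000 cells/well, titrated up to 22.9 uM final.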

[2] = Cellular Toxicity (caspase-3) HepG2 (AID 654);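 note: cells exposed to compound for 16 hours before reading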
Outline: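 Concentration-response AC50 values reflect caspase-3/7 induction in HepG2 cells after 16 hours of compound exposure, quantified by luminescence from liberated aminoluciferin and referenced to 100 uM tamoxifen as full stimulation.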

[3] = Cellular Toxicity (caspase-3) Jurkat (AID 655);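 note: cells exposed to compound for 16 h at 37 °C before reading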
Outline: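 Jurkat cells (5000/well) in complete medium were treated with compounds for 16 hr at 37 °C, then Caspase-Glo 3/7 luminescence was read after 20 min at room temperature. Data normalized to DMSO (basal) and 100 uM tamoxifen (100%); AC50 from Hill fit.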

[4] = Cellular Toxicity (caspase-3) HUV-EC-C (AID 656)
Outline: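 HUV-EC-C endothelial cells, 1000/well, were pre-incubated 5 hr at 37°C, then exposed to compounds for 16 hr at 37°C. Caspase-Glo 3/7 luminescence was read after 20 min at room temperature. AC50 came from Hill fits, normalized to DMSO and 100 uM tamoxifen.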

[5] = Cellular Toxicity (caspase-3) SHSY5Y (AID 657)
Outline: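 SH-SY5Y human neuroblastoma cells (1500/well) were treated with compounds for 16 h at 37 °C, then Caspase-Glo 3/7 luminescence was read after 1 h at room temperature. Data normalized to DMSO and 10 uM staurosporine; AC50 from Hill fits.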

[6] = Cellular Toxicity (caspase-3) BJ (AID 658)
Outline: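 Plated BJ cells (1000/well) rested 5 hr, received compound for 16 hr at 37 °C, then Caspase-Glo 3/7 reagent for 1 hr at room temperature before luminescence reading.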

[7] = Cellular Toxicity (caspase-3) MRC-5 (AID 659)
Outline: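 Apoptosis readout in MRC-5 cells: luciferase light generated after caspase 3/7 cleaves a peptide-aminoluciferin substrate, measured post 16 hr compound incubation at 37 °C.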

[8] = Cellular Toxicity (caspase-3) Mesangial (AID 660); details: Potency: caspase-3 activation;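 note: combined caspase 3 and 7 activity read by Caspase-Glo luminescence; cells exposed to compound for 16 h before the caspase read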
Outline: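 AC50 values come from Hill-equation fits of caspase 3/7 activation, measured as Caspase-Glo luminescence in human glomerular mesangial cells exposed to compound for 16 h at 37 °C; 100% set by 100 uM tamoxifen.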

[9] = Cellular Toxicity (caspase-3) SK-N-SH (AID 661)
Outline: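 Apoptosis readout in SK-N-SH neuroblastoma: Caspase-Glo 3/7 luminescence following 16 hr treatment in complete culture medium. Normalization used DMSO and 10 uM staurosporine controls.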

[10] = Cellular Toxicity (caspase-3) H-4-II-E (AID 663); details: Potency: caspase-3 activation;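 note: cells exposed to compound for 16 hr before readout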
Outline: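 Caspase 3/7 activation measured in H-4-II-E cells in complete culture medium after 16 hr treatment at 37 °C, using luciferase-coupled substrate readout; AC50 values come from Hill-equation fits of normalized concentration-response data.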

Measured: Potency

COC(=O)C1=CCCN(C)C1
inactive: [1]

CNC(=O)Oc1cccc2ccccc12
not listed: [1]
inactive: all other assays above

CC[n+]1c(-c2ccccc2)c2cc(N)ccc2c2ccc(N)cc21
not listed: [1]
inactive: all other assays above

O=C(CCCN1CCC(n2c(=O)[nH]c3ccccc32)CC1)c1ccc(F)cc1
inactive: [1]

CCCCCCCCC(=O)NCc1ccc(O)c(OC)c1
inactive: [1]

Oc1ccc2[nH]cc(CCCCN3CC=C(c4ccccc4)CC3)c2c1
inactive: [1]

O=C(O)c1nn(Cc2ccc(Cl)cc2Cl)c2ccccc12
inactive: [1]
